The record followed here is publication PMC5540273 (PLoS ONE, 2017).

What all share (conditions): concentration: 1 μM, replicates: in singlicate; n = 1
Experiment [1] concerns T1, RSK2(Kin.Dom.1-N-terminal).
T1 construct: gene RPS6KA3

Experiment [2] deals with T2, RSK2(Kin.Dom.2-C-terminal).
T2 construct: gene RPS6KA3

For experiment [3], the system named is T3, RSK3(Kin.Dom.1-N-terminal).
T3 construct: gene RPS6KA2

Experiment [4] concerns T4, RSK3(Kin.Dom.2-C-terminal).
T4 construct: gene RPS6KA2

The test system of experiment [5] is T5, RSK4(Kin.Dom.1-N-terminal).
T5 construct: gene RPS6KA6

The subject of experiment [6] is T6, RSK4(Kin.Dom.2-C-terminal).
T6 construct: gene RPS6KA6

Experiment [7] has as its system S6K1.
In experiment [8] the test system is SBK1.
Experiment [9] relates to SGK2.
The subject of experiment [10] is SGK3.
Experiment [11] deals with SGK.
In experiment [12] the test system is SIK2.
Experiment [13] concerns SIK.
The subject of experiment [14] is SLK.
In experiment [15] the test system is T7, SNARK.
T7 construct: gene NUAK2

For experiment [16], the system named is SNRK.
The subject of experiment [17] is SRC.
Experiment [18] relates to SRMS.
Experiment [19] relates to SRPK1.
The test system of experiment [20] is SRPK2.
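Note: KINOMEscan kinase panel screen.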

Regarding `NS(=O)(=O)c1cccc(-c2ccc3ncc(N4CCOCC4)nc3c2)c1` [GSK1535721], the “%Inh” value in [1] is reported as 15%; in [2], 7%; in experiment [3], 0%; in [4], 0%; in [5], 0%; in experiment [6], 0%. Besides, the “%Inh” value in experiment [7] is on record as 10%; in experiment [8], 0%; in experiment [9], 0%; in [10] it was 9%; in [11], 9%; in [12] it was 0%. Moreover, the “%Inh” value in [13] was 0%; in experiment [14], 2%; in experiment [15], 1%; in experiment [16], 0%; in [17], 0%; in [18], 6%. Moreover, the “%Inh” value in experiment [19] and in experiment [20] was 0% each time.
For `Cc1cccc(-c2nc(-c3ccc(S(C)(=O)=O)cc3)sc2-c2ccncc2)c1`, the “%Inh” value in [1] is listed as 0%; in [2], 25%; in experiment [3], 0%; in experiment [4], 4%; in experiment [5] it was 30%; in experiment [6], 15%. Moreover, the “%Inh” value came to 12% in [7]; 1% in experiment [8]; 0% in [9]; 12% in [10]; 0% in [11]; 0% in [12]. Besides, the “%Inh” value in experiment [13] was found to be 12%; in experiment [14] it was 26%; in experiment [15], 2%; in [16], 17%; in [17] it was 8%; in experiment [18], 0%. For the same molecule, the results for the “%Inh” value in experiment [19] and in experiment [20] were 15% and 0%, respectively.
For the molecule `O=c1cc(N2CCOCC2)nc2n(Cc3cccc(F)c3)ccn12` [GSK2297430], the “%Inh” value in [1] came out at 0%; in [2], 0%; in [3], 14%; in experiment [4], 0%; in experiment [5], 0%; in [6], 6%. Moreover, the “%Inh” value in experiment [7] came to 0%; in experiment [8] it was 6%; in experiment [9], 0%; in experiment [10] it was 0%; in experiment [11], 0%; in experiment [12], 2%. Also, the “%Inh” value in experiment [13] is listed as 4%; in experiment [14], 18%; in [15], 0%; in [16] it was 0%; in [17] it was 12%; in [18], 0%. The results for the “%Inh” value in experiment [19] and in [20] were 23% and 0%, respectively.
As to `Cc1ccc(NC(=O)c2ccnc(N3CCN(C)CC3)c2)cc1-c1ccc(C(=O)NCC2CC2)cc1` [GW775604], the “%Inh” value in experiment [1] stood at 0%; in [2] it was 0%; in experiment [3] it was 0%; in experiment [4] it was 15%; in [5] it was 0%; in experiment [6] it was 7%. The “%Inh” value amounted to 9% in [7]; 0% in experiment [8]; 0% in [9]; 0% in experiment [10]; 0% in [11]; 21% in experiment [12]. Moreover, the “%Inh” value is 0% in experiment [13]; 0% in experiment [14]; 0% in experiment [15]; 0% in [16]; 0% in experiment [17]; 3% in experiment [18]. Moreover, the “%Inh” value in experiment [19] and in [20] was 0% each time.
Consider `N#Cc1ccc(-c2cc(-c3c[nH]nc3-c3ccccn3)ccn2)cc1` [GW693028], for which the “%Inh” value is reported as 0% in experiment [1]; 24% in experiment [2]; 0% in experiment [3]; 0% in [4]; 0% in [5]; 28% in experiment [6]. The “%Inh” value is on record as 4% in experiment [7]; 4% in experiment [8]; 0% in experiment [9]; 0% in experiment [10]; 0% in [11]; 0% in [12]. The “%Inh” value in [13] stood at 0%; in experiment [14] it was 6%; in experiment [15], 0%; in experiment [16], 0%; in experiment [17] it was 0%; in experiment [18], 0%. For the same molecule, the “%Inh” value in [19] and in [20] was 0% in each case.
For the molecule `Cc1cn2c(=O)cc(N3CCOCC3)nc2n1Cc1cccc(Cl)c1Cl` [GSK2334006], the “%Inh” value is given as 12% in experiment [1]; 25% in experiment [2]; 16% in [3]; 0% in experiment [4]; 15% in experiment [5]; 13% in experiment [6]. The “%Inh” value in [7] amounted to 3%; in [8], 0%; in [9], 0%; in [10] it was 0%; in [11], 0%; in [12], 3%. The “%Inh” value in experiment [13] was 4%; in experiment [14], 32%; in experiment [15] it was 0%; in experiment [16] it was 1%; in experiment [17] it was 42%; in experiment [18] it was 0%. In addition, the “%Inh” value came to 21% in [19] and 0% in [20].
As to `Fc1ccc(-c2ncn(CCCN3CCOCC3)c2-c2cccnc2)cc1` [SB-211743], the “%Inh” value in [1] is given as 34%; in experiment [2], 0%; in [3], 0%; in experiment [4] it was 27%; in [5], 20%; in [6] it was 0%. In addition, the “%Inh” value in experiment [7] is given as 0%; in experiment [8], 1%; in experiment [9], 0%; in experiment [10], 0%; in experiment [11] it was 39%; in [12], 5%. The “%Inh” value was 0% in experiment [13]; 25% in experiment [14]; 0% in [15]; 0% in [16]; 0% in experiment [17]; 27% in experiment [18]. Moreover, the “%Inh” value in [19] and in experiment [20] was 0% in each case.
For the molecule `Cl.Nc1ncnc2occ(-c3ccc(NC(=O)Nc4cc(C(F)(F)F)ccc4F)cc3)c12` [SB-707548], the “%Inh” value in [1] is listed as 25%; in experiment [2], 27%; in [3], 67%; in experiment [4], 77%; in experiment [5], 0%; in [6] it was 39%. Besides, the “%Inh” value worked out at 81% in experiment [7]; 2% in [8]; 9% in experiment [9]; 19% in [10]; 0% in experiment [11]; 0% in experiment [12]. The “%Inh” value in experiment [13] was determined as 0%; in experiment [14] it was 98%; in [15], 0%; in [16], 0%; in experiment [17] it was 30%; in experiment [18], 4%. Further, the “%Inh” value in experiment [19] worked out at 50%; in experiment [20], 40%.
Turning to `Cc1cccc(-c2nc(Nc3ccc4ncsc4c3)c3ccccc3n2)n1` [GW867588], the “%Inh” value in experiment [1] was 8%; in [2] it was 0%; in experiment [3], 0%; in [4], 9%; in experiment [5], 6%; in experiment [6], 8%. The “%Inh” value in experiment [7] worked out at 0%; in experiment [8], 19%; in experiment [9], 0%; in experiment [10], 0%; in experiment [11], 5%; in experiment [12], 0%. Moreover, the “%Inh” value in experiment [13] is 10%; in [14], 7%; in experiment [15] it was 6%; in [16], 0%; in experiment [17], 7%; in experiment [18], 8%. Besides, the “%Inh” value in experiment [19] and in experiment [20] was 0% in each case.
Take `CC(C)(C)n1cnc2c(N)ncnc21` [SKF-97359]: the “%Inh” value was 0% in experiment [1]; 18% in [2]; 2% in experiment [3]; 18% in [4]; 0% in [5]; 46% in [6]. The “%Inh” value in experiment [7] turned out to be 5%; in experiment [8], 0%; in experiment [9], 0%; in [10] it was 0%; in experiment [11], 0%; in [12], 0%. The “%Inh” value in experiment [13], in experiment [14], in experiment [15], in [16], in [17] and in experiment [18] was 0% in each case. The “%Inh” value is listed as 0% in experiment [19] and 36% in experiment [20].
Regarding `[2H]C([2H])(c1cccc(C(F)(F)F)c1C)n1ccn2c(=O)nc(N3CCOCC3)cc12` [GSK2336394], the “%Inh” value in experiment [1] is given as 0%; in [2], 18%; in [3] it was 9%; in experiment [4] it was 0%; in [5], 0%; in experiment [6] it was 21%. The “%Inh” value came to 12% in experiment [7]; 24% in experiment [8]; 1% in experiment [9]; 0% in [10]; 0% in experiment [11]; 0% in experiment [12]. For the same molecule, the “%Inh” value in [13] came to 0%; in [14] it was 22%; in [15], 0%; in [16], 0%; in [17], 0%; in [18], 0%. The “%Inh” value stood at 37% in experiment [19] and 0% in [20].
